Measured values reported in PubChem BioAssay.
Records with an inconclusive call do not appear. Calls of active or inactive are those of the source.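 The calls were made as follows, unless noted: active = response below a set limit, under 55% cells CD8-positive and vesicle-bound, and CD8 cells' 90th-percentile brightness under 279; inactive = the rest.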

Assays:
[1] = rapamycin-like changes in RPL19A-GFP expression – cell-based, S. cerevisiae, multiplex flow cytometry, primary screen (AID 1862; in the data active = percent of DMSO control GFP below about 86%;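 also: lower values mimic rapamycin by blocking the RPL19A rise seen in DMSO cells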); details: S. cerevisiae RPL19A-GFP strain, flow cytometry fluorescence, 3 h; at 10 µM; stronger effect = lower value
[2] = TOR pathway GLN3 branch reporter MEP2-GFP changes – S. cerevisiae, multiplex flow cytometry, primary screen (AID 1867;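 active = GFP response, as percent of the DMSO control, above the screen-wide mean plus 3 SD, about 139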;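 also: median GFP channel fluorescence of barcode-gated MEP2-GFP cells measured by flow cytometry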); details: S. cerevisiae MEP2-GFP strain, 3 h, at 10 µM, stronger effect = higher value, 100% means same as DMSO wells
[3] = TOR pathway RTG branch CIT2 reporter changes – S. cerevisiae, GFP fusion, multiplex flow cytometry, primary screen (AID 1870;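 active = percent response above a set limit, the screen-wide mean plus 3 SD, cut at about 130% in these data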;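 also: barcoded CIT2-GFP strain pooled with four other GFP strains with rapamycin as positive control; median GFP fluorescence per well over plate mean of DMSO wells so 100% = DMSO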); details: S. cerevisiae CIT2-GFP expression, 3 h, at 10 µM, stronger effect = higher value
[4] = TOR pathway LAP4-GFP level changes – S. cerevisiae, multiplex flow cytometry, primary screen (AID 1873;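 active = GFP signal, as percent of the solvent control, above the screen mean plus 3 SD, about 149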); details: S. cerevisiae LAP4-GFP expression, 3 h, at 10 µM, stronger effect = higher value
[5] = yeast AGP1-GFP level changes, GLN3 branch – cell-based, multiplex flow cytometry, S. cerevisiae, primary screen (AID 1887;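 active = GFP signal above the screen-wide mean plus 3 SD, that is over about 124.5% of the solvent control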;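 also: AGP1-GFP fusion strain of S. cerevisiae within a five-strain barcoded multiplex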); details: 3 h, at 10 µM, stronger effect = higher value
[6] = hit retest on RPL19A-GFP reporter strain – cell-based, S. cerevisiae, flow cytometry, cherry picks, mother/daughter gates, confirmation (AID 2270;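 active = GFP response below 50% of the DMSO control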); details: 3 h, at 10 µM, stronger effect = lower value, 100 = same GFP as DMSO wells
[7] = yeast TOR pathway reporter LAP4-GFP change – cell-based, cherry picks, flow cytometry, mother/daughter gates, confirmation (AID 2271;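 active = GFP response above 150% of the DMSO control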;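 also: ratio of sample to DMSO plate mean so 100% equals DMSO level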); details: S. cerevisiae LAP4-GFP strain, 3 h, at 10 µM, stronger effect = higher value, 100 means same as DMSO control
[8] = TOR pathway reporter MEP2-GFP, retest of hits – S. cerevisiae, flow cytometry GFP, cherry picks, confirmation (AID 2272;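 active = GFP response above 150% of the DMSO control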;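 also: ratio of well signal to plate DMSO mean so 100% equals DMSO level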); details: S. cerevisiae MEP2-GFP strain, 3 h, at 10 µM, stronger effect = higher value
[9] = TOR pathway CIT2 reporter hit retest – S. cerevisiae, GFP fusion, cherry picks, mother/daughter gates, confirmation (AID 2274;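 active = GFP response above 150% of the DMSO level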); details: S. cerevisiae CIT2-GFP strain, flow cytometry, 3 h, at 10 µM, stronger effect = higher value
[10] = reduced mouse 2C T cell binding to pMHC/ICAM-1 vesicles – MLPCN validation set, flow cytometry, LFA-1/ICAM-1 modulator project, pilot screen (AID 2523); details: 2C mouse CD8+ T cells, at 7 µM, stronger effect = lower value; double positive events: measured here: CD8+/vesicle+ event percentage;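 as to vesicle binding response: mean PE anti-B7-1 fluorescence of CD8+ cells relative to row control; 100% = QL9-loaded vesicles with DMSO vehicle in the same plate row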
[11] = target: Integrin beta-1 (Homo sapiens) + Integrin alpha-4 (Homo sapiens) (UniProt P13612+P05556); assay: alpha4beta1 integrin LIBS antibody binding reduction – U937 cells, HUTS-21 mAb, flow cytometry, validation set, VLA-4 allosteric modulator project, pilot screen (AID 2674;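 active = inhibition above 50%, about 3 SD of the validation set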;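 also: antibody binding induced by the VLA-4 ligand LDV present at three times its Kd; 0% = LDV ligand with antibody and no compound and 100% = antibody without LDV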); details: HUTS-21 LIBS mAb binding, at 6.7 µM, stronger effect = higher value, binding induced by LDV ligand
[12] = calorie-restriction mimetic ROS inhibitors, yeast – validation compound set, pilot screen (AID 2706;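 active = superoxide response below 65% of plate, a cut near 3 SD across the whole screen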;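 also: yeast exposed to compound for one week at 30 degrees C before staining; 100% = mean of all compound wells on the same plate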); details: S. cerevisiae aging, superoxide DHE fluorescence; at 10 µM; stronger effect = lower value
[13] = target: Beta-adrenergic receptor kinase 1 (Homo sapiens) (UniProt P25098); assay: GRK2 binders displacing RNA aptamer, biochemical, validation, human GRK2, bead flow cytometry (AID 488806;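 active = aptamer binding inhibition above 30%, about 3 SD of noise from non-fluorescent compounds; inactive = inhibition at or below 30%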); details: bead-bound GRK2, FAM-aptamer displacement, at 10 µM, stronger effect = higher value
[14] = target: Beta-2 adrenergic receptor (Homo sapiens) (UniProt P07550); assay: agonist-induced loss of surface beta2AR – cell-based, FAP fluorogen, flow cytometry, validation set, pilot screen (AID 504459;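 active = percent response above 42, roughly 3 SD of non-fluorescent test compounds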;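 also: agonist-driven loss of surface beta2AR via internalization measured by FAP dye flow cytometry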); details: Am2.2-beta2AR cells, at 10 µM, stronger effect = higher value
[15] = target: AP-2 complex subunit beta (Homo sapiens) (UniProt P63010); assay: beta-arrestin/AP2 interaction blockers – biochemical, validation set, GST-AP2 beads, flow cytometry, pilot screen (AID 504541;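 active = inhibition above 54%, about 3 SD of non-fluorescent compounds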;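 also: AP2 carries R879A mutation and is captured from E. coli lysate; bead-bound FITC arrestin peptide fluorescence measuring arrestin peptide binding to AP2; 0% = DMSO wells and 100% = excess unlabeled arrestin peptide control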); details: FITC arrestin peptide, at 10 µM, stronger effect = higher value, AP2 beta2 appendage fragment, R879A mutant
[16] = cytosolic pH regulators acting via V-ATPase – S. cerevisiae, pHLuorin, HTS validation (AID 504600; in the data active = response above about 15%;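 also: plate controls were DMSO for no effect and reference compound for full effect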); details: V-ATPase proton transport, at 10 µM, stronger effect = higher value
[17] = test system: anti-desmoglein-3 scFv antibody binding to human DSG3; assay: blockers of pathogenic pemphigus antibody–desmoglein-3 binding – biochemical, validation compound set, bead-based, flow cytometry, pilot screen (AID 588368;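 active = binding below the plate cutoff, the plate median minus 3 SD, with a reading above zero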;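 also: signal is the median channel fluorescence of bead-bound GFP antibody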); details: Protein G beads, DSG3-Fc, scFv-GFP binding, at 10 µM, stronger effect = lower value
[18] = Nile Red efflux blockade in pump-expressing yeast – validation compound set, multiplex, phenotypic, pilot screen (AID 588506;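 active = efflux inhibition above 0.42, the validation set average plus 4 SD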;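 also: Nile Red retained in cells so higher fluorescence means more efflux inhibition; 0 = negative control wells and 1 = enniatin B 25 µM full block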); details: S. cerevisiae pump-expressing triplex, Nile Red efflux flow cytometry; at 10 µM; stronger effect = higher value; the pumps come from Candida albicans
[19] = target: ATP-binding cassette sub-family B member 6 (Homo sapiens) (UniProt Q9NP58); assay: blockers of ABCB6-driven porphyrin uptake – K562-ABCB6 cells, flow cytometry, validation set, pilot screen (AID 588550;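 active = inhibition above the screen-wide mean plus 3 SD, about 51%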;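 also: 0% = DMSO wells and 100% = benzethonium chloride 70 µM positive control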); details: K562-ABCB6 porphyrin accumulation, 1 h, at 10 µM, stronger effect = higher value
[20] = AML differentiation inducers, ER-HoxA9 marrow cells – cell-based, GFP/MAC1 double positive, flow cytometry, validation set, primary screen (AID 588685;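 active = differentiation response of at least 50%, scaled between solvent and reference control, from cells with both markers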;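 also: compound exposure lasts four days before antibody staining and flow analysis; 0% = DMSO wells and 100% = 5 µM fulvestrant positive control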); details: stronger effect = higher value, normalized: vehicle 0, fulvestrant 100
[21] = measured here: daughter cell gate
[22] = measured here: mother cell gate
[23] = measured here: daughter cell gate response
[24] = measured here: mother cell gate response

Chain of Beta-adrenergic receptor kinase 1 (Homo sapiens) (P25098 whole entry, looked up): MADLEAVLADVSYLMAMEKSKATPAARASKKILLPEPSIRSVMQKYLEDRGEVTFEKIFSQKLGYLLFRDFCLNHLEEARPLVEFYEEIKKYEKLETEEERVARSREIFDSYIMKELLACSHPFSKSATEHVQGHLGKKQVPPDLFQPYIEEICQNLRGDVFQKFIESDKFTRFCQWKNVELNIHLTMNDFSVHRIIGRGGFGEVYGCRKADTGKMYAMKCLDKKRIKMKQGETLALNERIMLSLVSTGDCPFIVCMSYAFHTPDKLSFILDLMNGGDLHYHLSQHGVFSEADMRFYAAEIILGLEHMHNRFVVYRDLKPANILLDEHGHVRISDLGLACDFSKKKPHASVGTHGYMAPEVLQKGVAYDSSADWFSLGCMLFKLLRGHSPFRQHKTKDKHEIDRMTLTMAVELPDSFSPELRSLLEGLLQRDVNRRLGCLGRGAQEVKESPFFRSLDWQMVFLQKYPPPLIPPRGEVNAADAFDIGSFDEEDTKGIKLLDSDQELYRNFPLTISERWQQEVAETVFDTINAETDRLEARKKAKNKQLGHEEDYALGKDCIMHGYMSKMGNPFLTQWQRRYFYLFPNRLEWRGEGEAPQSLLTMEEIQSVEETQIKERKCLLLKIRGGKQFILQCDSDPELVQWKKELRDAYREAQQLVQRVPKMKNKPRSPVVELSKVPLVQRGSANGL
Chain of AP-2 complex subunit beta (Homo sapiens) (P63010 whole entry, looked up, the tested form may be a part, one chain of several): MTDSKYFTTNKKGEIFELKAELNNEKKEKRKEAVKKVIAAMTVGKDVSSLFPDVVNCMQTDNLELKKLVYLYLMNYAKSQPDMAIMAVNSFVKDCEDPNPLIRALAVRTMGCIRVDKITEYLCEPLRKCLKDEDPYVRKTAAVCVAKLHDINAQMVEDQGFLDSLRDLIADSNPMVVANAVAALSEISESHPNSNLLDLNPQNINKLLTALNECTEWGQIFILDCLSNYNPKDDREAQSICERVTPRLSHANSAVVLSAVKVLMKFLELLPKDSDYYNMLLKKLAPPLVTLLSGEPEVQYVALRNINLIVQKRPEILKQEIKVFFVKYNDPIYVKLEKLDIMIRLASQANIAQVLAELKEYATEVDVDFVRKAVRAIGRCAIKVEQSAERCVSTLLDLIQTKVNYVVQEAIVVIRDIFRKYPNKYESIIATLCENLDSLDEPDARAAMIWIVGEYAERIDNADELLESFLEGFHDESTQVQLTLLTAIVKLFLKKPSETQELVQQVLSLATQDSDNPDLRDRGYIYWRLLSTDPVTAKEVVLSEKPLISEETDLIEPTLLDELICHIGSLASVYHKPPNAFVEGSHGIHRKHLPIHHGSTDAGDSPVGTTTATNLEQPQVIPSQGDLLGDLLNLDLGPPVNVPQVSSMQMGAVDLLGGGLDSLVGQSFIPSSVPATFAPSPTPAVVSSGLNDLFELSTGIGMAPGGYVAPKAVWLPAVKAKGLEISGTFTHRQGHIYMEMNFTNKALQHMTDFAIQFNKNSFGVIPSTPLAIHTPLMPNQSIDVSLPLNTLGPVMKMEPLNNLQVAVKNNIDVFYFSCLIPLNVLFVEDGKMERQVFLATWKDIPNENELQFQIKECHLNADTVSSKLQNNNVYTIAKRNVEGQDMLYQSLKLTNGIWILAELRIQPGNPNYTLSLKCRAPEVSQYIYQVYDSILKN
Chain of Integrin beta-1 (Homo sapiens) + Integrin alpha-4 (Homo sapiens) (P05556 whole entry, looked up): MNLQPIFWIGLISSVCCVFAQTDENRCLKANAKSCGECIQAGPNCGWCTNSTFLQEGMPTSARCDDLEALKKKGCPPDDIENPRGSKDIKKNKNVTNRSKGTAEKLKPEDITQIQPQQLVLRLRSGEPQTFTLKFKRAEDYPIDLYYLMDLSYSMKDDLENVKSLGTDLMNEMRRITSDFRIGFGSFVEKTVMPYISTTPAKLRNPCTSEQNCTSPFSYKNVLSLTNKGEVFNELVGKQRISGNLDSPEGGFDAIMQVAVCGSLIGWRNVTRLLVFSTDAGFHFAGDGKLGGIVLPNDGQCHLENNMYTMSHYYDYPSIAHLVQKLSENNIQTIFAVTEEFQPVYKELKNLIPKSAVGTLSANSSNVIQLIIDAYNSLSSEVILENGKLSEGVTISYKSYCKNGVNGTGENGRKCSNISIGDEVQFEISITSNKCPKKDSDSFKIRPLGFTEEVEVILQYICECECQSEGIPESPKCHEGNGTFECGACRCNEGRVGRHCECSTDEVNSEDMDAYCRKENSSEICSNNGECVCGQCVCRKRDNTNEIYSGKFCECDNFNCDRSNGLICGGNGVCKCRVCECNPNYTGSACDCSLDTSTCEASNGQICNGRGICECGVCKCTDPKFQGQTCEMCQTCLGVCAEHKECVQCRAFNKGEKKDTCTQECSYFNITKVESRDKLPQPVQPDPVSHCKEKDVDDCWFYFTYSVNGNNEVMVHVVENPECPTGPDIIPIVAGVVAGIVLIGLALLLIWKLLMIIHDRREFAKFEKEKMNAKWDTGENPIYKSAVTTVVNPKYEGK
Chain of Integrin beta-1 (Homo sapiens) + Integrin alpha-4 (Homo sapiens) (P13612 whole entry, looked up): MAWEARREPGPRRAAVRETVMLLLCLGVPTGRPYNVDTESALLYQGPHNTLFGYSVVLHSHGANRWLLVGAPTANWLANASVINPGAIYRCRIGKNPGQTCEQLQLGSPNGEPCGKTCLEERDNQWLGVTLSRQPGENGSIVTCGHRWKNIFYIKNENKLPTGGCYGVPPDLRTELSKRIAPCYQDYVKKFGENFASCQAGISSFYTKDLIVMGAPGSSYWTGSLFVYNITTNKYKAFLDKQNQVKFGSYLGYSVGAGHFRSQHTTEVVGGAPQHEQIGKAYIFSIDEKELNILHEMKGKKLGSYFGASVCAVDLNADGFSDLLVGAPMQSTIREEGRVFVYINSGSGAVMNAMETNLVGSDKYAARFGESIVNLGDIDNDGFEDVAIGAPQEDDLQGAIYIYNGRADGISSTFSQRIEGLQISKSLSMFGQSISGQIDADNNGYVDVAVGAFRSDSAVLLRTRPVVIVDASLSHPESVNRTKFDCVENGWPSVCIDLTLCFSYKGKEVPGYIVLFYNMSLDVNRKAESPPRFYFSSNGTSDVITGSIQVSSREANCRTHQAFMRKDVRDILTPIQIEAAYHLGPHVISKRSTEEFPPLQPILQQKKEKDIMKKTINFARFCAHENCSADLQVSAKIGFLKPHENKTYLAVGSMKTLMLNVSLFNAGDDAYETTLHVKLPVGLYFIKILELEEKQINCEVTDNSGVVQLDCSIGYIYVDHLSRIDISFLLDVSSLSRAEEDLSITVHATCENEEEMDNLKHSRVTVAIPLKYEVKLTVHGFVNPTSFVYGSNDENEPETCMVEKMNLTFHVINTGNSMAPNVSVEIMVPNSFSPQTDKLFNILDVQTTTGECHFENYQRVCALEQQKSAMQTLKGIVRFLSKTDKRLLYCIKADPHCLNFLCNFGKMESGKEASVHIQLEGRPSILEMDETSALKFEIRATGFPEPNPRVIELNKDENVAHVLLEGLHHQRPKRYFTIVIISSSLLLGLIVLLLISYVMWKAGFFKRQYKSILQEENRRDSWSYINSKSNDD
Chain of Beta-2 adrenergic receptor (Homo sapiens) (P07550 whole entry, looked up): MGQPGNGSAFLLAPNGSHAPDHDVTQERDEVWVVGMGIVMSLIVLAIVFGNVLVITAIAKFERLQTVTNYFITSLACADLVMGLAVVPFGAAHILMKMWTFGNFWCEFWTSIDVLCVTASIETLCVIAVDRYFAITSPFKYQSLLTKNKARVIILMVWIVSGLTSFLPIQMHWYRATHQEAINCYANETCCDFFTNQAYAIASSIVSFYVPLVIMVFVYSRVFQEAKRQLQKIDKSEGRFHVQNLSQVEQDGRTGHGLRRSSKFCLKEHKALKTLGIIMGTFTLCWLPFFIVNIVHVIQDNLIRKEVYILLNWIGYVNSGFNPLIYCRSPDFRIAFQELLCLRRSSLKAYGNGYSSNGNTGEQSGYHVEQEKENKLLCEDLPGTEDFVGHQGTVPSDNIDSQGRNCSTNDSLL
Chain of ATP-binding cassette sub-family B member 6 (Homo sapiens) (Q9NP58 whole entry, looked up): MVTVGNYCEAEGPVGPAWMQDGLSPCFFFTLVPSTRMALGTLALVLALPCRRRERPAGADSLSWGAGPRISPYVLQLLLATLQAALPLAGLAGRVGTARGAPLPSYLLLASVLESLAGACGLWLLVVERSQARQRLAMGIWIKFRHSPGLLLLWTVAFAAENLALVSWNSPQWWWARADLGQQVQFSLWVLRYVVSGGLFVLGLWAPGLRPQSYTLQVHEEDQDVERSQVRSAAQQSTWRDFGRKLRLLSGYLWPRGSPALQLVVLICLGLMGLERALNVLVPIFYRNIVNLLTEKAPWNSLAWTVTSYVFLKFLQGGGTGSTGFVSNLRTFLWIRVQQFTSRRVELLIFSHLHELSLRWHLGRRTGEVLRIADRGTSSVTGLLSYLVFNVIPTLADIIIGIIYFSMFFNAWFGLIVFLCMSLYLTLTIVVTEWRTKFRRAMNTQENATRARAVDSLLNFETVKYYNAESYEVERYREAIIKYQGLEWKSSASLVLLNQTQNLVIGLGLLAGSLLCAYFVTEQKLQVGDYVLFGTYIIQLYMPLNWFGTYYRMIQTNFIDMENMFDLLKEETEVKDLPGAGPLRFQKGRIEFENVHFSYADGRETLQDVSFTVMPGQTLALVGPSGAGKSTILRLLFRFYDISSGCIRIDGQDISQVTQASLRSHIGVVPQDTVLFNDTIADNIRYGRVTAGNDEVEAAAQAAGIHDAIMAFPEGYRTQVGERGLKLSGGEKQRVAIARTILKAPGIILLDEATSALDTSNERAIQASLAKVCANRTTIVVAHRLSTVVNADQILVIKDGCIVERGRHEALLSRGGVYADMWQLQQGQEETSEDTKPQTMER

CCOC(=O)C(Cc1cc(C(C)=O)ccc1OC(C)C)C(=O)OCC
95%: GFP response relative to DMSO [7, 23]
96.8%: GFP response, % of DMSO [9, 22]
99.5%: GFP response relative to DMSO [7, 24]
101%: GFP response vs DMSO [6, 21]
active: GFP response vs DMSO [2] 142%
58.5%: double positive events [10]
inactive: percent of DMSO control GFP [1] 93% | percent response of DMSO control [3] 110% | GFP response vs DMSO [4] 85.3% | GFP response, % of DMSO [5] 89.1% | GFP response vs DMSO [6] 101% | GFP response relative to DMSO [7] 97.7% | GFP response vs DMSO [8] 99.5% | GFP response, % of DMSO [9] 96.4% | vesicle binding response [10] 151% | inhibition [11] -1.3% | superoxide response (% of plate) [12] 91% | aptamer binding inhibition [13] 4% | response [14] -7.47% | inhibition [15] 47% | response [16] -8.56% | binding (% of control) [17] 99.8% | efflux inhibition (fraction of control) [18] -0.09 | inhibition [19] 10% | differentiation response [20] 4.09%
102%: GFP response vs DMSO [6, 22]
98.3%: GFP response, % of DMSO [9, 21]

COc1ccc(-c2noc(-c3ccccc3-c3ccccc3)n2)cc1
97.3%: GFP response relative to DMSO [7, 24]
inactive: percent of DMSO control GFP [1] 91.1% | percent response of DMSO control [3] 114% | GFP response vs DMSO [4] 81.4% | GFP response, % of DMSO [5] 86.3% | GFP response vs DMSO [6] 95.6% | GFP response relative to DMSO [7] 95.7% | GFP response vs DMSO [8] 107% | GFP response, % of DMSO [9] 97.3% | vesicle binding response [10] 138% | inhibition [11] -15.8% | superoxide response (% of plate) [12] 94.3% | aptamer binding inhibition [13] 8% | response [14] 3.77% | inhibition [15] 19.4% | response [16] -3.56% | binding (% of control) [17] 100% | efflux inhibition (fraction of control) [18] 0.19 | inhibition [19] 6% | differentiation response [20] -1.64%
56.5%: double positive events [10]
97.4%: GFP response, % of DMSO [9, 21]
active: GFP response vs DMSO [2] 142%
96.8%: GFP response vs DMSO [6, 22] | GFP response, % of DMSO [9, 22]
95.9%: GFP response relative to DMSO [7, 23]
92.9%: GFP response vs DMSO [6, 21]

CC(=O)[C@@]1(O)CC[C@H]2[C@@H]3C[C@H](C)C4=CC(=O)CC[C@]4(C)[C@H]3CC[C@@]21C
72%: double positive events [10]
inactive: percent of DMSO control GFP [1] 90.2% | GFP response vs DMSO [2] 114% | percent response of DMSO control [3] 96.6% | GFP response vs DMSO [4] 78.1% | GFP response, % of DMSO [5] 96.6% | GFP response vs DMSO [6] 94.8% | GFP response relative to DMSO [7] 94.1% | GFP response vs DMSO [8] 92% | GFP response, % of DMSO [9] 98.3% | vesicle binding response [10] 363% | inhibition [11] 11.3% | superoxide response (% of plate) [12] 97% | aptamer binding inhibition [13] 4% | response [14] 4.79% | inhibition [15] -6.18% | response [16] 1.54% | binding (% of control) [17] 102% | efflux inhibition (fraction of control) [18] -0.46 | inhibition [19] 13% | differentiation response [20] -9.01%
96.1%: GFP response vs DMSO [6, 21] | GFP response, % of DMSO [9, 22]
95.1%: GFP response vs DMSO [6, 22]
92.9%: GFP response relative to DMSO [7, 24]
101%: GFP response, % of DMSO [9, 21]
92.8%: GFP response relative to DMSO [7, 23]

CC(=O)O[C@]1(C(C)=O)CC[C@H]2[C@@H]3C[C@H](C)C4=CC(=O)CC[C@]4(C)[C@H]3CC[C@@]21C
63.9%: double positive events [10]
inactive: percent of DMSO control GFP [1] 98.4% | GFP response vs DMSO [2] 106% | percent response of DMSO control [3] 90.8% | GFP response vs DMSO [4] 84.8% | GFP response, % of DMSO [5] 95.7% | GFP response vs DMSO [6] 94.3% | GFP response relative to DMSO [7] 98.8% | GFP response vs DMSO [8] 93.3% | GFP response, % of DMSO [9] 101% | vesicle binding response [10] 241% | inhibition [11] -3.57% | aptamer binding inhibition [13] -1% | response [14] 3.07% | inhibition [15] -9.79% | response [16] -0.42% | binding (% of control) [17] 100% | efflux inhibition (fraction of control) [18] 0.08 | inhibition [19] 20% | differentiation response [20] 10%
97.2%: GFP response vs DMSO [6, 22]
98.5%: GFP response relative to DMSO [7, 24]
101%: GFP response, % of DMSO [9, 22]
97.9%: GFP response relative to DMSO [7, 23]
95.7%: GFP response vs DMSO [6, 21]
102%: GFP response, % of DMSO [9, 21]

CNCCC(Oc1ccc(C(F)(F)F)cc1)c1ccccc1 (stereo not given)
94.8%: GFP response, % of DMSO [9, 21]
99.1%: GFP response vs DMSO [6, 22]
58%: double positive events [10]
inactive: percent of DMSO control GFP [1] 89.8% | percent response of DMSO control [3] 107% | GFP response vs DMSO [4] 83.1% | GFP response, % of DMSO [5] 90.3% | GFP response vs DMSO [6] 98.4% | GFP response relative to DMSO [7] 97.4% | GFP response vs DMSO [8] 102% | GFP response, % of DMSO [9] 93.9% | vesicle binding response [10] 142% | inhibition [11] 6.46% | superoxide response (% of plate) [12] 85.8% | aptamer binding inhibition [13] 0% | response [14] 16.8% | inhibition [15] 13.5% | response [16] 1.16% | binding (% of control) [17] 94.1% | inhibition [19] 6% | differentiation response [20] -1.64%
97%: GFP response vs DMSO [6, 21]
101%: GFP response relative to DMSO [7, 24]
95.6%: GFP response relative to DMSO [7, 23]
active: GFP response vs DMSO [2] 141%
93.4%: GFP response, % of DMSO [9, 22]

C1COC(NC(C2CC2)C2CC2)=N1
64.4%: double positive events [10]
101%: GFP response, % of DMSO [9, 21]
inactive: percent of DMSO control GFP [1] 89.3% | percent response of DMSO control [3] 110% | GFP response vs DMSO [4] 85.3% | GFP response, % of DMSO [5] 94.5% | GFP response vs DMSO [6] 96% | GFP response relative to DMSO [7] 95.4% | GFP response vs DMSO [8] 96.2% | GFP response, % of DMSO [9] 98.3% | vesicle binding response [10] 227% | inhibition [11] 17.1% | superoxide response (% of plate) [12] 96.6% | aptamer binding inhibition [13] 3% | response [14] 3.85% | inhibition [15] 11.9% | response [16] 9.25% | binding (% of control) [17] 98.3% | efflux inhibition (fraction of control) [18] 0.23 | inhibition [19] 6% | differentiation response [20] 0.82%
95.1%: GFP response relative to DMSO [7, 24]
97.6%: GFP response vs DMSO [6, 22]
active: GFP response vs DMSO [2] 148%
97.1%: GFP response vs DMSO [6, 21]
97.3%: GFP response, % of DMSO [9, 22]
96%: GFP response relative to DMSO [7, 23]
